# Screens: PubChem BioAssay, National Center for Advancing Translational Sciences (NCATS)
# PNC inhibitor: High Content Assay for Compounds that inhibit the Assembly of the Perinucleolar Compartment. PC3M PTB-GFP, PNC prevalence imaging, 16 h; hits give low values. activity change (PNC), negative = inhibition, % at 10 µM. 3.1% of 140,000 active. AID 2417, 2010;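 active = readout at or below -70, meaning at least 70% loss of cells showing the perinucleolar compartment, a nuclear body marking cancer cells; inconclusive = readout between -30 and a set limit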;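 also: plate controls were DMSO wells for no effect and camptothecin positive control wells for full effect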
#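 Read-out is percentage of cells bearing a perinucleolar compartment, from automated 20x imaging of fixed, Hoechst-stained PC3M PTB-GFP cells. Cells were seeded 4 h, then exposed 16 h to compound (23 nl of library stock) in duplicate plates.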
# CBFb-RUNX1 inh: qHTS Assay for Compounds Blocking the Interaction Between CBF-beta and RUNX1 for the Treatment of Acute Myeloid Leukemia; 230,000 tested, under 10 active; Runt-related transcription factor 1 (Homo sapiens) + Core-binding factor subunit beta …; Potency, µM (series often up to 59.8 µM), for the others: at the highest dose activity, negative = inhibition, most hits filed as inhibitors; AlphaScreen CBFb-His/RUNX1-biotin binding, biochemical; also: % of control where 0% means no effect
#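 AlphaScreen binding: CBFb-His and RUNX1-biotin (30 nM each) preincubated 20 min, compound added for 15 min, then nickel and streptavidin beads for 90 min, all at room temperature. Disruption of the interaction by any mechanism counts as activity.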
# HTT cytoprotect: qHTS Multiplex Assay to Identify Dual Action Probes in a Cell Model of Huntington: Cytoprotection (ATP). PC12 HTT-Q103 induced, cytoprotection, ATP luminescence, 40 h. Potency, µM (top dose mostly 56.4 µM), inactives show cytoprotection (ATP increase), usual class: activators. 0.14% of 230,000 active; also: potency is read from the fitted curve at half-maximal effect; % of control where 0% means no effect; nearly all actives have a fitted effect of over 45% in size
#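 Cells were plated at 1500 per well in phenol red-free DMEM with 5% equine and 5% calf serum. Tebufenozide (100 nM final) and compounds were added, then ATPlite reagent, and luminescence was read.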
# HttQ103 aggreg: qHTS Multiplex Assay to Identify Dual Action Probes in a Cell Model of Huntington: Aggregate Formation (GFP); PC12 HttQ103-GFP aggregates, Acumen cytometry, 40 h; Potency, µM (top dose mostly 46.1 µM), for the others: at the top dose activity change, negative = inhibition, hits mostly inhibitors; 1.1% of 220,000 active; AID 1688, 2009; also: potency is read from the fitted curve at half-maximal effect; % is scaled to controls: 0 for no effect and ±100 for the full control effect; nearly all actives have a fitted effect of over 60% in size
#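 Huntingtin Q103 exon 1–GFP aggregates in induced PC12 cells (100 nM tebufenozide) were quantified by cytometry from lysates, with compounds dosed in titration.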
# HPGD inh: qHTS Assay for Inhibitors of HPGD (15-Hydroxyprostaglandin Dehydrogenase); 15-hydroxyprostaglandin dehydrogenase [NAD(+)] (Homo sapiens), P15428; purified HPGD, NADH fluorescence kinetic, PGE2 substrate; Potency, µM, for inactives: at the highest dose activity change, negative = inhibition, hits mostly inhibitors; 4.3% of 150,000 active; AID 894, 2007; active = well fitted inhibition curve with a large enough effect, not every such curve was filed as active; inconclusive = small, poorly fitted or top-dose-only effect, or another doubt; inactive = no such curve, though single readings can be large or run the other way; also: potency is read from the fitted curve at half-maximal effect; % is scaled to controls: 0 for no effect and ±100 for the full control effect
# Target sequence (P15428 whole entry, looked up): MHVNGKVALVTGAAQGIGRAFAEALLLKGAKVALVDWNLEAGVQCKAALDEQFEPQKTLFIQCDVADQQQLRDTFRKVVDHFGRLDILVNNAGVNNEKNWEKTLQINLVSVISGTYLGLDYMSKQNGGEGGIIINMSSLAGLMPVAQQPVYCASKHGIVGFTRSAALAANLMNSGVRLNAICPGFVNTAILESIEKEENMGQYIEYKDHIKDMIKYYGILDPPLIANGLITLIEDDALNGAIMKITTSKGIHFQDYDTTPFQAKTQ
#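 NADH formation kinetics: reaction with 30 uM PGE2 and 1 mM NAD+ (final), 20 nM enzyme, Tris-HCl pH 8 with Tween 20, after 15 min compound preincubation at room temperature. Fluorescence change, last versus first of five reads.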
# ALDH1A1 inh: qHTS Assay for Inhibitors of Aldehyde Dehydrogenase 1 (ALDH1A1); Aldehyde dehydrogenase 1A1 (Homo sapiens), P00352; Purified ALDH1A1, NADH fluorescence, propionaldehyde substrate; Potency, µM (top dose mostly 75.3 µM), inactives show top-dose activity, negative = inhibition, usual class: inhibitors; 7.3% of 220,000 active; AID 1030, 2008; active = well fitted inhibition curve with a large enough effect, not every such curve was filed as active; inconclusive = small, poorly fitted or top-dose-only effect, or another doubt; inactive = no such curve, though single readings can be large or run the other way;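 also: potency is read from the fitted curve at half-maximal effect; plate controls were no enzyme wells and a reference inhibitor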
# Numbers without * were called inactive; ? = inconclusive; . = no result given; ! = not active in a repeat; [ ] = another dose, or the depositor's remark. Hits are enriched below; roughly 11% of the tested compounds scored in any of these assays. Unless noted, calls follow the shape of the dose curve; as a rule, active = well fitted curve in the direction sought with a large enough effect; inconclusive = small, poorly fitted or top-dose-only effect, or another doubt; inactive = no such curve, though single readings can be large; an effect the other way counts as inactive or inconclusive.
SMILES,PNC inhibitor,CBFb-RUNX1 inh,HTT cytoprotect,HttQ103 aggreg,HPGD inh,ALDH1A1 inh
Cc1cc(CN(C)C(=O)CC2C(=O)NCCN2Cc2c(F)cccc2Cl)n[nH]1 (configuration not stated),.,12.7%,-15.6%,-5.2%,.,15.8µM*
COC(=O)CN=C1OC(=O)N2C(=O)C3=C4C(C[C@H]5C(=O)N(c6ccccc6)C(=O)[C@H]5[C@H]4[C@@]12Cc1ccccc1)[C@H]1C(=O)N(c2ccccc2)C(=O)[C@H]1[C@H]3C (some centres not stated),.,-10.5%,-4.7%,.,-9.2%,-6.2%
Cc1ccccc1C(=O)NCc1nnc(SCC(=O)N2c3ccccc3Sc3ccccc32)n1C,-0.4,-3.2%,-8.8%,11.5%[1.84 µM],-4.8%,25.1µM*
CCOC(=O)C(CCc1ccccc1)NC(C)C(=O)N1Cc2cc(OC)c(OC)cc2CC1C(=O)O (configuration not stated),.,3.6%,20.0%,11.0%,.,.
CCN(CC)CCn1c(-c2ccccc2)nc2c(NCc3ccccc3)nc(C)nc21,.,-2.0%,-22.7%,.,?,?
CC(C)(C)NC(=S)N/N=C/c1c(Cl)cccc1Cl,.,7.1%,15.4%[10 µM],11.9%[9.22 µM],.,7.3%
NC(CCC(=O)NC(CCSC(CC(=O)O)C(=O)O)C(=O)NCC(=O)O)C(=O)O (configuration not stated),.,.,.,.,-6.0%,5.3%
CC(Oc1ccccc1F)C(=O)Nc1ccc2ccccc2c1 (configuration not stated),-86.6*,2.2%,-11.3%[10 µM],11.1%,-21.1%,0.8%
COc1ccccc1-n1c(C)cc(C=O)c1C,2.0,-3.3%,10.1%,15.0%,-6.5%,14.1µM*
Cc1cc(C(=O)N[C@H](c2ccccc2)[C@@]2(C)C[C@@H]2[C@@H](C)C(=O)Nc2ccc3ccccc3c2)no1,33.1,?,-79.3%,?,-11.3%,12.6µM*
COc1ccc(NC(=O)N2CCC3(CC2)CCN(C(=O)c2ccco2)CC3)cc1,.,.,3.8%,.,-3.0%,-14.7%
O=c1c(-c2cccc(Cl)c2)nc2cncnc2n1Cc1ccccc1,.,.,-10.0%,.,.,?
Cc1cccc(C(=O)NC(=S)NNC(=O)Cc2ccccc2)c1,?,1.0%,-23.0%[10 µM],?,-17.5%,?
CCOC(=O)C1=NN(C(=O)c2ccc(OC)cc2)C(O)(c2ccc(Cl)cc2)C1 (configuration not stated),-18.2,-21.4%,.,4.6%,-9.0%,17.8µM*
CCOC(=O)C1(CCCc2ccccc2)CCN(C(=O)C(C)n2cncn2)CC1 (configuration not stated),.,-2.4%,1.8%[10 µM],-1.7%[9.22 µM],.,7.08µM*
COc1cc2ccc(=O)oc2c(CC=C(C)C)c1OC,.,14.6%,-9.3%[10 µM],-12.4%[9.22 µM],.,.
COc1cccc(Nc2ncc3nc(C)c(=O)n(C)c3n2)c1,.,.,-112.7%,.,.,2.6%
COc1ncc2nc(CCc3ccccc3)c(=O)n(Cc3cccs3)c2n1,.,.,?,.,-13.1%,-18.3%
COc1ccc2[nH]c(=O)c(CN(Cc3ccco3)C(=O)c3ccccc3)cc2c1,23.4,5.4%,0.9%,-8.6%,?,?
CCCCC(=O)NC(=S)Nc1c(C)cc(Br)cc1C,33.2,-3.6%,.,7.5%,?,11.2µM*
COc1ccc(Cn2nnc3c(=O)[nH]c(C4CCCN(C(=O)c5ccccc5)C4)nc32)cc1 (configuration not stated),43.6,-1.2%,6.7%,-4.8%,12.6µM*,-0.1%
O=C(CCCc1nc(-c2ccccc2)no1)NCc1cccnc1,-5.3,1.3%,-14.9%[0.074 µM],?,-13.8%,14.1µM*
